# An excerpt weighted towards active compounds, which were near 12% of everything screened.
# OTUD3 block: blocks human OTUD3 ubiquitin-rhodamine cleavage. purified OTUD3, Ub-rhodamine fluorescence, 2 h. Q5T2D3. inhibition, % at 25 µM. hit rate 0.7% among 47,000
# USP28 inh: blocks human USP28 ubiquitin-rhodamine cleavage; AID 1645857; inhibition, % at 25 µM; hit rate 3% among 47,000; Q96RU2; purified USP28, Ub-rhodamine cleavage fluorescence, 30 min
# USP30 inh: human USP30 deubiquitinase inhibition; AID 1645860; purified USP30, Ub-rhodamine cleavage fluorescence; hit rate 5.3% among 47,000; inhibition, % at 25 µM
# USP17 block: blocks human USP17 ubiquitin-rhodamine cleavage; AID 1645855; purified USP17, Ub-rhodamine cleavage fluorescence, 3 h; A8MUK1; inhibition, % at 50 µM; hit rate 6.5% among 47,000
# The depositor's hits bear a star; i = inactive; · = no result shown. Cut-off read from the data, not from the text of the source: active = inhibition above about 30%; inactive = the rest.
SMILES,OTUD3 block,USP28 inh,USP30 inh,USP17 block
Cc1nc(SCC(=O)Nc2ccc(Cl)c(Cl)c2)c2oc3ccccc3c2n1,6,3,9,12
O=S(=O)(N1CCOCC1)N1C[C@@H]2c3nccn3-c3ccccc3[C@@H]2C1,-3,-2,-3,4
COC(=O)c1ccc(NC(=O)CSc2nc3c(cc2C#N)CC(C(C)(C)C)CC3)cc1 (stereo not drawn),16,13,15,9
CS(=O)(=O)NC1CCCN(C(=O)Nc2cccc3ccccc23)C1 (stereo not drawn),11,11,12,87*
Cc1cccc(N(C)C(=O)CN(C)S(=O)(=O)c2ccc3c(c2)C(C)(C)C(=O)N3C)c1,-6,-10,-63,-9
O=C(COc1ccc(Cl)cc1)N1CCC(c2c[nH]c3ccccc23)(c2c[nH]c3ccccc23)CC1,25,5,39*,·
COc1ccc(CC(=O)Nc2nc3c(s2)CCC3)cc1,5,22,-3,13
Cc1nn(-c2cc(N3CCCCC3)ncn2)c(C)c1CCC(=O)NCc1ccccc1,-2,-3,-33,-8
Cc1nc(-c2cnccn2)n(CC(=O)Nc2cccc(C#N)c2)c(=O)c1C,-3,0,3,-1
Cn1c(CN2CCOCC2)nnc1SCc1ccccc1F,10,12,11,13
Cc1ccc(NC(=O)c2ccc(N3CCCCC3)nn2)cc1F,-6,0,i,3
Cc1sc(NC(=O)CN2CCCCCC2)nc1-c1ccc2c(c1)CCN2C(=O)C1CCCCC1,9,5,20,·
CCc1ccc(CN(C)C(=O)c2ccc(NS(=O)(=O)c3ccc(F)c(F)c3)cc2)cc1,9,24,41*,27
COc1cc(C(=O)Nc2nc3ccc(S(=O)(=O)N4CCCC4)cc3s2)cc(OC)c1OC,-9,-22,-67,40*
Cc1cccc(CCNc2ncnc3onc(C)c23)c1,6,15,27,15
CCOc1ccc(CC(=O)Nc2cc(N3CCCS3(=O)=O)ccc2C)cc1,11,14,43*,8
Cc1nc2cc(C(=O)NCCC3=CCCCC3)ccc2n1-c1cccc(F)c1,6,40*,73*,8
Cc1ccc(C(=O)Nc2c(-c3ccc4c(c3)OCO4)c(=O)c3ccccc3n2C)cc1,8,46*,-5,37*
CN(C)c1ccc(C2CC(c3c(O)n(C)c(=O)[nH]c3=O)=Nc3ccccc3S2)cc1 (stereo not drawn),15,51*,24,65*
Cc1ccccc1NC(=O)Cn1cnc(-c2noc(-c3ccncc3)n2)c1,5,-11,4,-2
Cc1ccc(C)c(NC(=O)Cn2c3ncccc3c(=O)n2-c2ccccc2)c1,13,5,45*,·
COc1ccc(-c2c(NC(=O)C3COc4ccccc4O3)n[nH]c2C)cc1OC (stereo not drawn),8,32*,11,0
Cc1csc2ncc(C(=O)NCCc3ccccc3Cl)c(=O)n12,0,-2,4,0
N#CC1(c2ccccc2)CCN(c2ccccn2)CC1,4,7,5,3
O=C(CSc1cn(CC(=O)N2CCCCC2)c2ccccc12)Nc1ccc(Cl)cc1,15,7,27,38*
SMILES,OTUD3 block,USP28 inh,USP30 inh,USP17 block
Cc1cc(C)c2cc3c(nc2c1)OC(=O)N(Cc1ccco1)C3,10,40*,30,56*
C[C@]12C(=O)N(c3ccc(C(=O)NCc4ccccc4)cc3)C(=O)N1CCc1c2[nH]c2ccccc12,4,5,6,4
Cc1ccc2cccc(OC(=O)/C=C/c3ccc(Cl)cc3)c2n1,1,-2,7,7
c1ccc(-n2ncc3c(NCC4CCCO4)ncnc32)cc1 (stereo not drawn),11,6,31*,15
Cc1ccc(CN2CCC(N3CCN(C(=O)c4c(F)cccc4F)CC3=O)CC2)cc1,-1,0,-2,-11
O=C(Cn1cc(S(=O)(=O)Cc2ccc(Cl)cc2)c2ccccc21)N1CCCCC1,1,1,75*,3
Cc1ccc(Cl)cc1NC(=O)c1ccn(COc2ccccc2F)n1,5,35*,0,0
O=C(CSc1nnc(-c2ccc3c(c2)OCCO3)o1)N1CCCc2ccccc21,7,14,27,-31
Cc1c(Cl)cccc1S(=O)(=O)N1CCC2(CC1)CC2c1nc(-c2cccnc2)no1 (stereo not drawn),7,7,35*,15
Cc1c(CC(=O)NC2CC2)c(=O)oc2cc3c(cc12)CCC1(CCCCC1)O3,22,14,26,13
COc1cc(N)c(Cl)cc1C(=O)OCC(=O)Nc1ccc2c(c1)OCCO2,-10,37*,0,20
O=C(Nc1nc2c(s1)CCC2)C1CCN(S(=O)(=O)c2ccc3c(c2)CCCC3)CC1,-11,50*,-102,20
O=C(Cn1c(C(F)(F)F)nc2cc3c(cc21)OCCO3)NC1CCCC1,-6,-6,3,35*
N#Cc1cccc(NC(=O)Cn2cccc2-c2nc(-c3ccccc3)no2)c1,18,17,13,31*
O=C1CC(c2ccccc2)CC2=C1C(c1c[nH]c3ccccc13)N(C(=O)C1CC1)c1ccccc1N2 (stereo not drawn),-12,-8,-62,11
CCn1nc(C)c(CNC(=O)c2[nH]c3ccc(C)cc3c2NC(=O)c2cccc(C)c2)c1C,71*,24,88*,77*
O=C(c1cc2occc2c(Nc2ccc(F)cc2)n1)N1CCN(c2ccccn2)CC1,6,13,27,34*
Cc1cc(N2CCN(C)CC2)nc2ccc(NC(=O)CCC(=O)NCc3ccc(F)cc3)cc12,12,3,7,2
Cn1c(=O)n(CCN2CCOCC2)c(=O)c2c1nc1n2CCN1c1cccc(Cl)c1,-7,-8,6,-4
COc1cc(NC(=O)Cn2c(=O)n(-c3ccc(CC(=O)NC4CCCC4)cc3)c(=O)c3ccccc32)cc(OC)c1,43*,44*,21,41*
CNC(=O)C1Cn2ccnc2C2(CCN(C(=O)Cc3cccc(OC)c3)CC2)O1 (stereo not drawn),-8,-16,-27,-63
COc1cc2cc(CN(CC3CCCO3)C(=O)NCc3ccccc3)c(=O)[nH]c2cc1OC (stereo not drawn),-9,2,-43,2
COc1ccc(CC(=O)Nc2cc3c(cc2N2CCOCC2)n(C)c(=O)n3C)cc1OC,8,-1,1,5
O=c1[nH]c2ccc(NCc3ccccc3OCc3ccc(Cl)cc3)cc2[nH]1,4,37*,31*,27
Cc1ccc(NC(=O)c2cc3c(CO)cnc(C)c3oc2=Nc2ccccc2)cc1,8,6,20,12
O=C(CNCc1cccc(Cl)c1)N1CCc2ccccc2C1,3,7,3,46*
COc1ccc(-c2nc(-c3noc4ccc(C(=O)N5CCN(C)CC5)cc34)co2)cc1,-4,-5,-13,-25
CCOC(=O)c1cc(OCC(=O)Nc2ccccc2)c2cc(Cl)ccc2n1,-2,-6,-5,40*
CCOc1ccccc1-c1noc(CCn2c(=O)[nH]c3ccccc3c2=O)n1,9,11,35*,10
CCCNC(=O)c1nnn(-c2cccc3c2CCN(C2CCOCC2)C3)c1C,-6,-7,-32,-25
